Assay outcomes (PubChem)
In the library only some 2.4% were active in any assay of this set; here they are far more common.
SENP7 inh – blocks the human protease SENP7; inhibition, % at 5 µM; recombinant SENP7, Z-RLRGG-aminoluciferin luminescence, 40 min; AID 434973; hit rate 1.5% among 330,000; Q9BQF6;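 active means inhibition above about 50% at the single test dose, limit read from the data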;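 further: plate controls were DMSO with enzyme for no effect and no enzyme buffer wells for full effect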
SENP6 inh – blocks the human protease SENP6; Q9GZR1; Recombinant SENP6 catalytic domain, aminoluciferin luminescence; inhibition, % at 10 µM; hit rate 1.8% among 330,000; AID 2599;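 active means inhibition above about 50% at the single tested dose, limit read from the data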;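 further: plate controls were DMSO wells with enzyme for no effect and DMSO wells lacking enzyme for full effect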
SENP8 block-1 – SENP8 (human) protease inhibition; hit rate 0.64% among 360,000; recombinant SENP8, Nedd8 substrate fluorescence; Q96LD8; AID 602440; inhibition, % at 20 µM; in the data active means inhibition mostly above about 40%, no sharp cut-off; inactive means mostly below about 27%
Target sequence (Q96LD8 whole entry, looked up): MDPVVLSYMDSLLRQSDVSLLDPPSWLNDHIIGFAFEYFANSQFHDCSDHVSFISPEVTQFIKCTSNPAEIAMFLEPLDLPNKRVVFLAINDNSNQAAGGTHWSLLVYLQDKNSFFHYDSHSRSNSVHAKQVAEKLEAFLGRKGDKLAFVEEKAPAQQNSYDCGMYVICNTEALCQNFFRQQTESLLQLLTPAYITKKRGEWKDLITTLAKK
Platelet DG rel – modulates dense granule release in human platelets. human platelet-rich plasma, SFLLRN dense granule ATP release, luminescence. inhibition, %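 (compounds screened at 7.5 µM in platelet-rich plasma)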. hit rate 0.22% among 300,000. AID 1663;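 active means mean replicate score, as percent of positive control, at or above 50; inconclusive means mean below 50 but at least one replicate at or above 50; inactive means mean and every replicate below 50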
SENP8 block-2 – blocks the human protease SENP8; purified SENP8, Z-RLRGG-aminoluciferin cleavage, luminescence; inhibition, % at 10 µM; hit rate 1.2% among 330,000; in the data active means inhibition above about 50%
SENP8 confirm – human SENP8 inhibition, confirmed. shares compounds with SENP7 inh. Recombinant SENP8, Z-RLRGG-aminoluciferin luminescence, 60 min. hit rate 40% among 6,200. inhibition, % at 12.5 µM. AID 488912;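 active means mean inhibition across replicates above about 50%, limit read from the data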
SENP6 conf – confirmation of human SENP6 protease inhibitors | hit rate 58% among 6,200 | recombinant SENP6, Z-RLRGG-aminoluciferin luminescence | inhibition, % at 12.5 µM | shares compounds with SENP7 inh | AID 488915
SENP7 conf – human SENP7 inhibition, confirmed. shares compounds with SENP7 inh. recombinant SENP7, Z-RLRGG-aminoluciferin luminescence, 40 min. inhibition, % at 12.5 µM. hit rate 69% among 6,200. AID 488917
Casp3 SENP sel – selectivity test for SENP inhibitors: human caspase-3 inhibition | shares compounds with SENP7 inh | purified caspase-3, Z-DEVD-aminoluciferin luminescence, 60 min | inhibition, % at 12.5 µM | hit rate 60% among 6,200 | AID 488918;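 active means mean inhibition above about 50%, limit read from the data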;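 further: plate controls were enzyme with DMSO for no effect and wells without caspase-3 for full effect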
Target sequence (P42574 28-227 limits assumed): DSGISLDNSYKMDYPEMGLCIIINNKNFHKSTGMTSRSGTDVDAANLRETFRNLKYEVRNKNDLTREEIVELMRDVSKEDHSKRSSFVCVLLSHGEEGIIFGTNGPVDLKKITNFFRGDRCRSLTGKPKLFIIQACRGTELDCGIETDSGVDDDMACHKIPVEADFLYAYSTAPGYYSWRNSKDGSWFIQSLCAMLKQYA
SENP luc ctr – counter-screen for SENP inhibitors: luminescence interference; shares compounds with SENP7 inh; Pre-incubated SENP8/Z-RLRGG-aminoluciferin, luciferase luminescence interference; inhibition, % at 12.5 µM; hit rate 39% among 6,200;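 active means mean inhibition above about 50% when retested at one dose, limit read from the data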;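 further: plate controls were DMSO wells with completed reaction for no effect and substrate without enzyme for full effect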
Numbers without * were called inactive; ? = inconclusive; . = no result shown.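 How the source made its calls, unless noted: active means mean inhibition above about 50% in the one-dose retest (limit read from the data); inactive means the rest.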

SMILES | SENP7 inh | SENP6 inh | SENP8 block-1 | Platelet DG rel | SENP8 block-2 | SENP8 confirm | SENP6 conf | SENP7 conf | Casp3 SENP sel | SENP luc ctr
CC(=O)N1CCc2cc([N+](=O)[O-])ccc21 | . | . | 31 | . | . | . | . | . | . | .
COc1cccc(NC(=O)/C=C/c2ccco2)c1 | 92* | 58* | 2 | 18 | 84* | -12 | 88* | 100* | 93* | 88*
Cc1ccc(C)c(NC(=O)c2ccc3ccccc3n2)c1 | 97* | 97* | 24 | 20 | 91* | 82* | 16 | 35 | 67* | 16
CNC[C@H]1Oc2c(NS(=O)(=O)c3cccs3)cccc2C(=O)N([C@H](C)CO)C[C@@H]1C | 3 | 0 | 4 | . | 1 | . | . | . | . | .
O=C1NC(=Nc2ccccc2)S/C1=C/c1cccs1 | 32 | 17 | 10 | -8 | 59* | 27 | 46 | 20 | 39 | 23
CCOC(=O)c1ccc(NC(=O)c2cc3ccccc3o2)cc1 | 52* | 60* | -10 | 2 | 45 | 32 | 53* | 60* | 43 | 42
CCOc1ccc(C(=O)Nc2ccc3c(c2)OCCO3)cc1 | 86* | 84* | 8 | 28 | 71* | -7 | 77* | 95* | 87* | 69*
Cn1cccc1C(=O)NC(=O)COC(=O)CCNS(=O)(=O)c1ccc(Cl)cc1 | 7 | 2 | -18 | . | 8 | . | . | . | . | .
C/C(=N\Nc1nccnc1Cl)c1ccc(O)c(C)c1 | 93* | 54* | -29 | 19 | 31 | 43 | 48 | 75* | 76* | 56*
CCCCOc1ncnc2c1[nH]c1ccc(OC)cc12 | 77* | 34 | . | 4 | 16 | 27 | 29 | 48 | 46 | 5
O=C(Nc1ccccc1)Nc1ccc2ncoc2c1 | 62* | 0 | -10 | -4 | 25 | 58* | 53* | 82* | 67* | 58*
CCNc1nc(NC(C)C)nc(N(n2cnnc2)S(=O)(=O)c2ccc(C)cc2)n1 | 5 | -9 | 12 | -2 | -7 | . | . | . | . | .
Cc1oc2c(c1C(=O)c1ccccc1)C(=O)C(=O)c1ccccc1-2 | 42 | 83* | 99* | -11 | 65* | -4 | 72* | 49 | 5 | -1
CCOC(=O)/C(N=Nc1ccc(C(=O)O)cc1[N+](=O)[O-])=C(\C)O | -3 | -17 | 9 | -1 | -8 | . | . | . | . | .
O=C(Nc1sc2c(c1C(=O)O)CCCCC2)c1cccs1 | 71* | 96* | -61 | 7 | 95* | 98* | 98* | 102* | 94* | 96*
O=C(CCN1C(=O)S/C(=C\c2ccc(F)cc2)C1=O)Nc1ccc(C(=O)O)c(O)c1 | 60* | 82* | -7 | 9 | 75* | 85* | 80* | 81* | 44 | 79*
O=C(O)c1cccc2c(/C=N/Nc3ccccn3)c[nH]c12 | 90* | 90* | 14 | 25 | 88* | 65* | 92* | 93* | 93* | 47
C=CCNC(=S)NNC(=O)c1ccc(=O)n(Cc2ccccc2)c1 | 5 | -13 | 5 | -3 | -1 | . | . | . | . | .
COC(=O)[C@@]1(Cc2ccc(OC)cc2)[C@H]2c3cc(C(=O)N4CCCC4)n(Cc4ccsc4Br)c3C[C@H]2CN1C(=O)c1ccccc1 | . | . | 6 | . | . | . | . | . | . | .
COc1ccccc1N=c1oc2cc(O)ccc2cc1C(N)=O | 0 | 91* | -285 | 57* | 50 | 99* | 100* | 101* | 99* | 92*
O=C(N/N=C/c1cccs1)c1n[nH]c2c1CCC2 | 77* | 79* | 4 | 15 | 50 | 41 | 70* | 89* | 90* | 51*
CN(CC(=O)Nc1ccccc1Cl)C(=O)COC(=O)c1ccccc1[N+](=O)[O-] | 101* | 1 | 3 | 0 | -6 | 0 | 4 | 7 | 4 | -2
O=C(COC(=O)c1cccs1)c1ccccc1 | 83* | 90* | 28 | 14 | 79* | 78* | 80* | 96* | 89* | 84*
